An excerpt weighted towards active compounds, which were near 7.3% of everything screened.
HCV inh: HCV inhibition | Huh7.5.1 HCVcc-Cre infection, luciferase reporter, 44 h | Potency, µM (top dose mostly 41.8 µM), for inactives: top-dose activity change, negative = inhibition, most hits filed as inhibitors | 340,000 compounds, 3.4% hits; active = well fitted inhibition curve with a large enough effect; inconclusive = small, poorly fitted or top-dose-only effect, or another doubt; inactive = no such curve, though single readings can be large or run the other way; also: potency is read from the fitted curve at half-maximal effect
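Whole-lifecycle infectious HCVcc-Cre system; cells 1,000/well, compound then virus (~0.5 moi) added 4 h after plating, 44 h culture. Luciferase read 15 sec following 15 min substrate incubation, room temp.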
HCMV inh: human cytomegalovirus inhibition; HFF cells, HCMV-luciferase reporter, 72 h; active compounds read low; activity change, negative = inhibition, % at 57.5 µM; AID 1259415; 410,000 compounds, 4.5% hits; in the data active = activity change below about -60%; inconclusive = no clear call, values can overlap the other calls; inactive = above about -39%
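After 16 h attachment at 37C, HFF cells received test compound and HCMV-luciferase (1 PFU/cell); reporter luminescence read 72 h later, data normalized against buffer-only and known inhibitor Salinomycin.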
VACV Venus inh: vaccinia inhibition (Venus reporter). Potency, µM (highest dose often 36.5 µM), for inactives: at the top dose activity change, negative = inhibition, most hits filed as inhibitors. 330,000 compounds, 0.46% hits. AID 720580. Vaccinia virus Venus reporter expression, fluorescence; calls by dose curve; tested in A549 cells; also: potency is read from the fitted curve at half-maximal effect; nearly all actives have a fitted effect of over 30% in size
FMDV antiviral: antivirals against foot and mouth disease virus | FMDV antiviral cell-based qHTS | Potency, µM (doses to about 57.9 µM), for inactives: at the top dose activity change, negative = inhibition, actives largely listed as inhibitors | 410,000 compounds, 1.2% hits | AID 1159524; calls by dose curve; tested in HEK293T cells; also: read-out not given here; potency is read from the fitted curve at half-maximal effect; nearly all actives have a fitted effect of over 45% in size
Vaccinia mCherry: inhibitors of vaccinia virus infection (mCherry reporter signal); Vaccinia virus mCherry reporter infection, fluorescence; Potency, µM (doses to about 36.5 µM), inactives show at the top dose activity change, negative = inhibition, actives largely listed as inhibitors; 310,000 compounds, 0.63% hits; calls by dose curve; tested in A549 cells; also: potency is read from the fitted curve at half-maximal effect; nearly all actives have a fitted effect of over 35% in size
Starred values were filed as active, the others as inactive; i = inactive; ? = inconclusive; · = no result shown; [ ] = dose if it differs, or a comment. % is scaled to controls: 0 for no effect and ±100 for the full control effect.

SMILES	HCV inh	HCMV inh	VACV Venus inh	FMDV antiviral	Vaccinia mCherry
C/C=C(/CCC1NCCc2c1[nH]c1ccccc21)[Si](C)(C)C (stereo unspecified)	?	26.0	?	28.2µM*	-27.8%
Cc1ccc2[nH]cc(C(c3ccccc3)c3ccc(Cl)s3)c2c1 (stereo unspecified)	·	?	-3.1%	?	-5.2%
O=C(N/N=C/c1ccc(C(F)(F)F)cc1)c1ccncc1	-12.8%	-14.9	-18.5%	33.5%	-15.2%
Cc1onc(-c2ccccc2)c1C(=O)c1c[nH]c(C(=O)NCc2ccccn2)c1	10µM*	?	-18.5%	?	-4.7%
COc1cccc(-c2csc(N3CCN(C(=O)Nc4ccc(Cl)cc4)CC3)n2)c1	11.2µM*	?	?	?	?
CC(C)(C)OC(=O)N1CCC(c2c(C(=O)NCc3cccc(Cl)c3)cnn2-c2ccc(F)cc2)CC1	·	-3.0	?	-10.3%	-8.2%
Cc1cc(N2CCOCC2)nc2ccc(NC(=O)CCC(=O)N3CCN(c4cccc(C(F)(F)F)c4)CC3)cc12	11.2µM*	58.8	?	-26.8%	?
COc1ccc(Br)cc1/C=C/C(=O)c1ccc(NC(C)=O)cc1	?	-97.6*	5.62µM*	10µM*	4.47µM*
COc1cc(OC)cc(C(=O)Nc2ccc(C(=O)Nc3ccccc3OC)cc2)c1	11.2µM*	-4.8	?	-17.0%	-19.2%
COCc1cc(O)c(O)c(O)c1-c1c(COC)cc(O)c(O)c1O	·	·	15.3%	·	42.5%
CCn1c(-c2ccccc2F)nc2cc(C(=O)N3CCCC(CO)C3)cc(NC(C)=O)c21 (stereo unspecified)	·	·	3.6%	5.1%	-7.4%
Cc1cc(C)c2c(n1)nn1c(NCCOCCO)cc(C)nc21	5.3%	-11.1	-8.3%	1.3%	-5.8%
CCCc1nc2c(C)cc(Br)cn2c1Cc1cccc(Cl)c1	·	67.8	·	·	·
Fc1ccc(-n2ncc3c(N4CCCCCC4)ncnc32)cc1	·	-2.6	-4.4%	?	-1.1%
O=C(Nc1ccc(Cl)cc1)N1CCCN(Cc2ccccc2F)C1	10µM*	-9.4	·	-18.5%	·
COc1cc(SC)ccc1C(=O)Nc1ncc(C)s1	?	-82.0*	·	10µM*	·
COc1cccc(N2CCN(C(=O)c3cccc(-n4c(C)nc5cccnc54)c3)CC2)c1	·	0.0	-20.7%	28.2µM*	-23.3%
Cc1cc([N+](=O)[O-])ccc1NC(=O)C[n+]1ccc(N(C)C)cc1	5.6%	-99.9*	-12.4%	-11.5%	-3.2%
CCOC(=O)N1CCN(C(=O)c2ccc(S(=O)(=O)Nc3ccc(C)cc3)cc2)CC1	?	-68.6*	-17.8%	-24.8%	-6.9%
CCCC(=O)OCc1cnc(C)c2oc(=O)c(C(=O)Nc3cccc(C(F)(F)F)c3)cc12	·	20.6	-4.8%	-11.5%	-13.0%
Cn1ccc2cc(S(=O)(=O)N3CCCN(C(=O)Nc4ccccc4Br)CC3)ccc21	·	8.8	0.4%	-12.8%	-6.0%
CC(C)(C)OC(=O)[C@H](Cc1ccccc1)NC(=O)c1nc[nH]c1C(=O)N[C@@H](Cc1ccccc1)C(=O)OC(C)(C)C	?	-68.2*	?	?	?
COc1ccccc1CNc1nc(-c2ccco2)nn1C(=O)c1ccccc1[N+](=O)[O-]	·	50.2	-6.4%	-7.2%	-22.0%
COC(=O)C1=C(C)N(Cc2ccc(C(F)(F)F)cc2)C(=NCc2ccccc2)NC1c1ccccc1 (stereo unspecified)	·	-91.6*	·	·	·
CCCC(=O)Nc1ccc(Cl)c(NC(=O)c2cccc(OC)c2)c1	?	-78.9*	-16.2%	-5.2%	-13.1%
SMILES	HCV inh	HCMV inh	VACV Venus inh	FMDV antiviral	Vaccinia mCherry
CCn1c(/C(C#N)=C/c2ccccc2Cl)nc2ccccc21	·	-73.1*	8.1%	-17.5%	7.9%
CCN(CC)S(=O)(=O)c1ccc(NC(=O)CSc2nnc(-c3cccc(OC)c3)n2C)cc1	-20.3%	-23.4	·	?	·
Cc1ccc(-c2nnc3ccccc3c2C(=O)Nc2ccc(C)c(F)c2)cc1	·	0.0	-3.7%	27.6%	-2.8%
OC(c1ccc2c(c1)CN(Cc1cccc3nccnc13)CCO2)C1CCCCC1 (stereo unspecified)	·	·	-14.6%	-0.1%	-14.8%
c1cn(CCCNc2ncnc3sc4c(c23)CCC4)cn1	1.0%	?	-16.2%	0.0%	·
C=CCN1c2ccccc2[C@]23C[C@@H](C(=O)OC)N(C(=O)CC(C)C)C2=NC(C(=O)OC)=C(C(=O)OC)[C@H]13	7.94µM*	-5.2	-27.2%	-2.7%	i
Cc1nn(C)c(Oc2ccccc2)c1CCNC(=O)CC(C)C	-11.4%	-2.3	-11.4%	-12.9%	i
COc1ccc(C)cc1-n1c(SCC(=O)NCC2CCCO2)nc2c([nH]c3ccccc32)c1=O (stereo unspecified)	8.91µM*	-17.0	-17.0%	-15.7%	-0.8%
COc1ccc2[nH]c3c(NCCCOC(C)C)ncnc3c2c1	11.2µM*	85.5	-17.0%	1.9%	-28.3%
COCCNC(=S)N(CCc1c(C)[nH]c2ccc(Cl)cc12)Cc1cccs1	7.08µM*	-20.7	?	-28.5%	?
Nc1ccc(C(=O)Nc2ccc(OC(F)(F)C(F)F)c(NC(=O)c3ccc(N)cc3)c2)cc1	6.31µM*	-68.0*	-25.1%	57.4%	?
O=C(NCCc1csc2nc(-c3cccc(F)c3)nn12)c1ccc(Br)o1	·	-9.7	5.6%	-23.5%	-1.4%
COc1cc(-c2nnn(CC(=O)Nc3ccc(OC(F)(F)F)cc3)n2)cc(OC)c1OC	·	-7.2	-14.2%	-12.4%	-14.9%
COCCn1c(SCC(=O)Nc2ccc(F)c(Cl)c2)nc2c(oc3ccccc32)c1=O	·	-79.7*	-21.7%	-2.2%	?
COc1cc(SC)ccc1C(=O)NC(C)C	-14.4%	-11.5	-6.8%	0.6%	i
Cn1c(=O)n(C)c2cc(NS(=O)(=O)c3ccc4c(c3)CCCC4)ccc21	?	-107.1*	·	?	·
Cc1cc(/C=c2/sc3nc4ccccc4n3c2=O)c(C)n1-c1ccccn1	?	-101.3*	·	0.0316µM*	·
CCN1c2ccccc2-c2nc(SCC(=O)Nc3c(C)cc(C)cc3C)ncc2S1(=O)=O	·	-14.3	-16.2%	8.4%	-25.9%
Cc1ccc(S(=O)(=O)N2CCN(c3ccnc4cc(Cl)ccc34)CC2)cc1C	-8.0%	?	-11.9%	?	-11.3%
O=C(CC1C(=O)N(c2ccc(F)cc2)C(=O)N1Cc1ccc2c(c1)OCO2)Nc1ccc(Cl)cc1 (stereo unspecified)	·	7.0	-14.1%	16.4%	-17.0%
CCNC(=S)NNC(=O)c1cc(-c2ccc(OCC)cc2)nc2ccccc12	-14.2%	149.9	·	12.6µM*	·
Nc1ccc2c(c1)OC1(CCCC1)O2	?	-86.4*	-17.3%	1.41µM*	-16.8%
COc1ccc(CC(=O)NN2C(=O)c3ccccc3C2=O)cc1	-1.7%	21.5	-12.9%	5.7%	-20.1%
CCOC(=O)N1C2=NC(C(=O)OC)=C(C(=O)OC)[C@@H]3N(C)c4ccc(OC)cc4[C@]23C[C@H]1C(=O)OC	20.7%	13.5	-26.7%	-8.1%	i
NCCCC(O)(P(=O)(O)O)P(=O)(O)O	·	·	-10.8%	2.6%	-11.8%
CC(C)(C)OC(=O)N1CCC(c2c(C(=O)N3CCN(c4ccc(Cl)cc4)CC3)cnn2-c2ccc(F)cc2F)CC1	·	0.0	?	-28.5%	-28.8%
CCCCOc1cccc(C(=O)Nc2ccc(NC(=O)c3cccs3)cc2)c1	?	-89.4*	?	12.6%	-14.3%

Assay outcomes as filed in PubChem.
